The source of these data is the supplement of paper PMC10037445.

Whole data set: some 2,900 compounds, median “NF-kB SEAP reporter activity, fold change vs agonist alone” near 0.99, cut for the highest 2% near 2.6. This is one part of a sample in which the highest values are shown more often than they occur.

For assay [1], the system named is RAW-Dual. Nature of the assay: NF-kB SEAP reporter activity, fold change vs agonist alone; cytotoxicity flag (confluency mask): not cytotoxic; higher = enhanced NF-kB activity. An outline of the steps: (§1)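 Library stock was pin-tooled at 50 nL into 384-well plates of RAW-Dual macrophages (50,000 cells/well, DMEM), followed 1 h later by a PRR agonist, and the cells were kept at 37 °C, 5% CO2. Supernatant collected after 20 hours was read for IRF by QuantiLuc luminescence and for NF-κB by QuantiBlue absorbance at 620 nm. Reporter activity is fold change over agonist-alone wells, and a well counted as cytotoxic when its IncuCyte confluency was below 70% of agonist controls in both mask sets.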

Assay [2] deals with RAW-Dual. The assay is described as follows: NF-kB SEAP reporter activity, fold change vs agonist alone; higher = enhanced NF-kB activity. Conditions: library stock concentration (final ~1000-fold dilution): 10 mM. In outline: as §1
Assay [3] has as its system RAW-Dual. Nature of the assay: NF-kB SEAP reporter activity, fold change vs agonist alone; cytotoxicity flag (confluency mask): cytotoxic (confluency <70% of control); higher = enhanced NF-kB activity. An outline of the steps: as §1
The mark [4] stands for this setting: agonist: ODN 1826 (TLR9) 0.5 ug/mL.
Setting [5] is: agonist: Pam2CSK4 (TLR2/6) 0.1 ug/mL.
Where [6] appears, read: agonist: Pam3CSK4 (TLR2/1) 0.1 ug/mL.
The mark [7] stands for this setting: cytotoxicity flag (confluency mask): not cytotoxic, agonist: Imiquimod (TLR7) […].
Where [8] appears, read: cytotoxicity flag (confluency mask): not cytotoxic, agonist: MPLA (TLR4) […].
Where [9] appears, read: cytotoxicity flag (confluency mask): cytotoxic (confluency <70% of control), agonist: Imiquimod (TLR7) […].
Setting [10] is: cytotoxicity flag (confluency mask): cytotoxic (confluency <70% of control), agonist: MPLA (TLR4) […].

As to `Nc1nonc1/C(=N\O)Nc1ccc(F)c(Cl)c1` (library stock concentration (final ~1000-fold dilution): 10 mM), the “NF-kB SEAP reporter activity” value stood at 1.01 in the assay with RAW-Dual [1] (agonist: LPS (TLR4) 0.1 ug/mL), 0.882 in the assay on RAW-Dual [1] (setting [4]), 0.938 in the assay on RAW-Dual [1] (setting [5]) and 0.585 in the assay on RAW-Dual [1] (setting [6]).

Consider `Nc1nonc1/C(=N\O)Nc1ccc(F)c(Cl)c1`, for which the “NF-kB SEAP reporter activity” value turned out to be 0.904 with RAW-Dual [2] (setting [7]) and 0.933 in the assay on RAW-Dual [2] (setting [8]).

With `COc1ccc2cc1Oc1ccc(cc1)CC1c3c(cc4c(c3Oc3cc5c(cc3OC)CCN(C)C5C2)OCO4)CCN1C` (configuration not stated) (library stock concentration (final ~1000-fold dilution): 10 mM), the “NF-kB SEAP reporter activity” value with RAW-Dual [3] (agonist: LPS (TLR4) 0.1 ug/mL) was 1.44; with RAW-Dual [3] (setting [4]), 0.251; with RAW-Dual [3] (setting [5]) it was 1.42; with RAW-Dual [3] (setting [6]) it was 1.01.

On to `COc1ccc2cc1Oc1ccc(cc1)CC1c3c(cc4c(c3Oc3cc5c(cc3OC)CCN(C)C5C2)OCO4)CCN1C` (configuration not stated), for which the “NF-kB SEAP reporter activity” value is 1.58 with RAW-Dual [2] (setting [9]) and 2.32 in the assay on RAW-Dual [2] (setting [10]).

Take `CN1CCN(Cc2ccc(NC(=O)Nc3ccc(Oc4ccnc(N)n4)cc3)cc2C(F)(F)F)CC1` (library stock concentration (final ~1000-fold dilution): 10 mM): the “NF-kB SEAP reporter activity” value in the assay with RAW-Dual [3] (agonist: LPS (TLR4) 0.1 ug/mL) was found to be 0.293; in the assay on RAW-Dual [3] (setting [4]), 0.197; with RAW-Dual [3] (setting [5]), 0.0678; with RAW-Dual [3] (setting [6]), 0.129.

With `CN1CCN(Cc2ccc(NC(=O)Nc3ccc(Oc4ccnc(N)n4)cc3)cc2C(F)(F)F)CC1`, the results for the “NF-kB SEAP reporter activity” value in the assay with RAW-Dual [2] (setting [9]) and with RAW-Dual [2] (setting [10]) were 0.146 and 0.248, respectively.

For the compound `OC1C=C2CCN3Cc4cc5c(cc4C(C1O)C23)OCO5` (configuration not stated) (library stock concentration (final ~1000-fold dilution): 10 mM), the “NF-kB SEAP reporter activity” value in the assay with RAW-Dual [3] (agonist: LPS (TLR4) 0.1 ug/mL) was 1.54; in the assay on RAW-Dual [3] (setting [4]) it was 1.05; with RAW-Dual [3] (setting [5]), 0.33; in the assay with RAW-Dual [3] (setting [6]), 0.552.

As to `OC1C=C2CCN3Cc4cc5c(cc4C(C1O)C23)OCO5` (configuration not stated), the “NF-kB SEAP reporter activity” value in the assay with RAW-Dual [2] (setting [9]) was 2.07; with RAW-Dual [2] (setting [10]), 1.61.

In the case of `CNCCC(Oc1ccccc1C)c1ccccc1.Cl` (configuration not stated) (library stock concentration (final ~1000-fold dilution): 10 mM), the “NF-kB SEAP reporter activity” value in the assay with RAW-Dual [1] (agonist: LPS (TLR4) 0.1 ug/mL) came out at 1.15; in the assay on RAW-Dual [1] (setting [4]) it was 0.76; with RAW-Dual [1] (setting [5]), 0.791; with RAW-Dual [1] (setting [6]), 1.01.

As to `CNCCC(Oc1ccccc1C)c1ccccc1.Cl` (configuration not stated), the “NF-kB SEAP reporter activity” value amounted to 1.52 in the assay with RAW-Dual [2] (setting [7]) and 1.15 with RAW-Dual [2] (setting [8]).

As to `NC(=O)C(=Cn1cnc(-c2cc(C(F)(F)F)cc(C(F)(F)F)c2)n1)c1cncnc1`, the entries for the “NF-kB SEAP reporter activity” value in the assay on RAW-Dual [2] (setting [7]) and in the assay with RAW-Dual [2] (setting [8]) were 0.765 and 0.772, respectively.

On to `NC(=O)C(=Cn1cnc(-c2cc(C(F)(F)F)cc(C(F)(F)F)c2)n1)c1cncnc1` (library stock concentration (final ~1000-fold dilution): 10 mM), for which the “NF-kB SEAP reporter activity” value in the assay with RAW-Dual [1] (agonist: LPS (TLR4) 0.1 ug/mL) worked out at 0.331; with RAW-Dual [1] (setting [4]), 0.334; with RAW-Dual [1] (setting [5]), 0.13; in the assay on RAW-Dual [1] (setting [6]) it was 0.148.

As for `COc1cc2ncnc(Nc3ccc(Oc4ccccc4)cc3C)c2cc1OC.Cl`, the “NF-kB SEAP reporter activity” value with RAW-Dual [2] (setting [7]) was 1.37; in the assay with RAW-Dual [2] (setting [8]) it was 0.792.

For the compound `COc1cc2ncnc(Nc3ccc(Oc4ccccc4)cc3C)c2cc1OC.Cl` (library stock concentration (final ~1000-fold dilution): 10 mM), the “NF-kB SEAP reporter activity” value in the assay on RAW-Dual [1] (agonist: LPS (TLR4) 0.1 ug/mL) was found to be 1.05; in the assay on RAW-Dual [1] (setting [4]), 0.422; in the assay on RAW-Dual [1] (setting [5]), 0.297; in the assay on RAW-Dual [1] (setting [6]) it was 0.42.

`CN(C)CC1CCn2cc(c3ccccc32)C2=C(C(=O)NC2=O)c2cn(c3ccccc23)CCO1.Cl` (configuration not stated): the “NF-kB SEAP reporter activity” value with RAW-Dual [2] (setting [9]) is 1.68; in the assay with RAW-Dual [2] (setting [10]), 2.13.

As to `CN(C)CC1CCn2cc(c3ccccc32)C2=C(C(=O)NC2=O)c2cn(c3ccccc23)CCO1.Cl` (configuration not stated) (library stock concentration (final ~1000-fold dilution): 10 mM), the “NF-kB SEAP reporter activity” value in the assay on RAW-Dual [3] (agonist: LPS (TLR4) 0.1 ug/mL) amounted to 3.03; in the assay on RAW-Dual [3] (setting [4]) it was 0.276; in the assay on RAW-Dual [3] (setting [5]) it was 1.55; with RAW-Dual [3] (setting [6]) it was 1.77.

For `CS(=O)(=O)Nc1ccc([N+](=O)[O-])cc1Oc1ccccc1`, the “NF-kB SEAP reporter activity” value in the assay on RAW-Dual [2] (setting [7]) came to 0.516; in the assay with RAW-Dual [2] (setting [8]), 1.08.

With `O=C(Nc1ccc([N+](=O)[O-])cc1O)Nc1ccccc1Br`, the entries for the “NF-kB SEAP reporter activity” value in the assay on RAW-Dual [2] (setting [9]) and with RAW-Dual [2] (setting [10]) were 1.47 and 1.48, respectively.

As for `O=C(Nc1ccccc1)c1cc([N+](=O)[O-])ccc1Cl` (library stock concentration (final ~1000-fold dilution): 10 mM), the “NF-kB SEAP reporter activity” value in the assay on RAW-Dual [1] (agonist: LPS (TLR4) 0.1 ug/mL) turned out to be 0.722; in the assay with RAW-Dual [1] (setting [4]), 0.873; with RAW-Dual [1] (setting [5]) it was 0.881; with RAW-Dual [1] (setting [6]) it was 0.836.

As to `CS(=O)(=O)Nc1ccc([N+](=O)[O-])cc1Oc1ccccc1` (library stock concentration (final ~1000-fold dilution): 10 mM), the “NF-kB SEAP reporter activity” value in the assay on RAW-Dual [1] (agonist: LPS (TLR4) 0.1 ug/mL) was 1.05; with RAW-Dual [1] (setting [4]), 0.993; with RAW-Dual [1] (setting [5]), 0.937; in the assay on RAW-Dual [1] (setting [6]) it was 0.873.

Consider `O=C(Nc1ccccc1)c1cc([N+](=O)[O-])ccc1Cl`, for which the results for the “NF-kB SEAP reporter activity” value in the assay with RAW-Dual [2] (setting [7]) and in the assay with RAW-Dual [2] (setting [8]) were 1.37 and 0.89, respectively.

As to `O=C(Nc1ccc([N+](=O)[O-])cc1O)Nc1ccccc1Br` (library stock concentration (final ~1000-fold dilution): 10 mM), the “NF-kB SEAP reporter activity” value stood at 2.98 in the assay on RAW-Dual [3] (agonist: LPS (TLR4) 0.1 ug/mL), 2.14 with RAW-Dual [3] (setting [4]), 0.989 with RAW-Dual [3] (setting [5]) and 1.7 in the assay on RAW-Dual [3] (setting [6]).

As for `FC(F)F.N=C(N)NCCCC1NC(=O)C(CCCCN)NC(=O)C(Cc2ccc(O)cc2)NC(=O)C(CC(=O)O)NC(=O)CNC1=O.O=C(O)C(F)(F)F.O=CO` (configuration not stated), the “NF-kB SEAP reporter activity” value in the assay on RAW-Dual [2] (setting [7]) was 0.972; in the assay with RAW-Dual [2] (setting [8]), 1.04.

With `FC(F)F.N=C(N)NCCCC1NC(=O)C(CCCCN)NC(=O)C(Cc2ccc(O)cc2)NC(=O)C(CC(=O)O)NC(=O)CNC1=O.O=C(O)C(F)(F)F.O=CO` (configuration not stated) (library stock concentration (final ~1000-fold dilution): 10 mM), the “NF-kB SEAP reporter activity” value was found to be 1.23 in the assay with RAW-Dual [1] (agonist: LPS (TLR4) 0.1 ug/mL), 0.997 in the assay with RAW-Dual [1] (setting [4]), 1.14 with RAW-Dual [1] (setting [5]) and 0.899 in the assay with RAW-Dual [1] (setting [6]).
